Active and inactive are the calls of the source.
Key:
Albumin (Bos taurus) = Albumin (Bos taurus) (UniProt P02769); test: compounds binding labelled BSA control protein – biochemical, small-molecule microarray, Alexa647 label, 635/667 nm fluorescence, artefact control for SMM control protein annotation, profiling panel (AID 1118); conditions: BSA-A647 binding, fluorescence 635 nm, higher = more signal;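 note: score merges 667 nm emission intensity and signal-to-noise per printed compound spot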
[1] = probe aXIP binding to arrayed compounds – biochemical, NeuroSMM set, 635/667 nm fluorescence, primary screen (AID 1119); conditions: small-molecule microarray, higher = more signal, called active from +8 up or from −8 down;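 note: probe is the protein aXip251-270 applied at 1 µg/mL to compound-printed slides; binding of probe to printed compounds measured as 667 nm fluorescence plus signal to noise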
[2] = probe aNOTCH3 binding on compound microarray – biochemical, small-molecule microarray, 635/667 nm fluorescence, primary screen (AID 1120); conditions: higher = more signal;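 note: probe is a biotin-tagged antibody raised against NOTCH3 rather than NOTCH3 protein; score merges spot fluorescence near 667 nm with spot signal to noise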
[3] = probe aNOTCH2 binding on compound microarray – biochemical, small-molecule microarray, 635/667 nm fluorescence, primary screen (AID 1121); conditions: higher = more signal;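 note: score merges feature fluorescence read at 667 nm with its signal to noise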
[4] = target: Carbonic anhydrase 2 (Homo sapiens) (UniProt P00918); test: compounds binding carbonic anhydrase 2 – biochemical, small-molecule microarray, Alexa647-labelled CAII, profiling panel (AID 1122); conditions: CAII-A647 binding fluorescence, higher = more signal
[5] = COS7 lysate on small-molecule microarray, probe aHis, 635 nm (AID 1123); conditions: COS7 cell lysate, fluorescence, higher = more signal;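 note: z-score combines 667nm fluorescence intensity with signal-to-noise per printed compound spot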
[6] = probe aLAP1 signal on lysate-treated microarray – cell lysate, small-molecule microarray, COS7 lysate, primary screen (AID 1124); conditions: probe aLAP1, fluorescence, higher = more signal;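 note: lysate comes from COS7 cells expressing LAP1 and is applied at 0.3 µg/mL; score merges spot fluorescence near 667 nm with signal-to-noise over triplicate slides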
Sam68 (KHDRBS1) = test: compounds binding KHDRBS1 protein – biochemical, small-molecule microarray, 635 nm fluorescence, primary screen (AID 1125); conditions: higher = more signal;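 note: score merges 667 nm channel intensity with signal to noise over triplicate slides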
[7] = tested on: Chordin-like protein 2 (CHRDL2); test: compounds binding chordin-like 2 – biochemical, small-molecule microarray, 635 nm fluorescence, primary screen (AID 1126); conditions: fluorescence 635 nm, higher = more signal;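 note: printed compound slides probed with Chrdl2 protein at 4 µg/mL for 1 h at 4 C; score merges 667 nm emission intensity with signal to noise over three replicate slides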
[8] = target: Concanavalin-A (Canavalia ensiformis) (UniProt P02866); test: compounds binding concanavalin A lectin – biochemical, small-molecule microarray, Alexa647 label, 635 nm, artefact control for SMM control protein annotation, primary screen (AID 1127); conditions: ConA-A647 binding fluorescence, higher = more signal;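 note: z combines 667 nm emission intensity with signal-to-noise across three replicate slides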
Chain of Concanavalin-A (Canavalia ensiformis) (P02866 whole entry, looked up): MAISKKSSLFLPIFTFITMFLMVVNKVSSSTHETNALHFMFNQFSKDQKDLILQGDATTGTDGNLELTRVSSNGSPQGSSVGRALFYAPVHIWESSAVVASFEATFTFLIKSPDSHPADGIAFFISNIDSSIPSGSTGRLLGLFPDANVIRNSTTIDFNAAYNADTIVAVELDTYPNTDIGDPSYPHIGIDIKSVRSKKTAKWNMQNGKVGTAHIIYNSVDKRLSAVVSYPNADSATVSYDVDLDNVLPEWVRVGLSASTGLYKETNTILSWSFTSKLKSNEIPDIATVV

Chain of Albumin (Bos taurus) (P02769 whole entry, looked up): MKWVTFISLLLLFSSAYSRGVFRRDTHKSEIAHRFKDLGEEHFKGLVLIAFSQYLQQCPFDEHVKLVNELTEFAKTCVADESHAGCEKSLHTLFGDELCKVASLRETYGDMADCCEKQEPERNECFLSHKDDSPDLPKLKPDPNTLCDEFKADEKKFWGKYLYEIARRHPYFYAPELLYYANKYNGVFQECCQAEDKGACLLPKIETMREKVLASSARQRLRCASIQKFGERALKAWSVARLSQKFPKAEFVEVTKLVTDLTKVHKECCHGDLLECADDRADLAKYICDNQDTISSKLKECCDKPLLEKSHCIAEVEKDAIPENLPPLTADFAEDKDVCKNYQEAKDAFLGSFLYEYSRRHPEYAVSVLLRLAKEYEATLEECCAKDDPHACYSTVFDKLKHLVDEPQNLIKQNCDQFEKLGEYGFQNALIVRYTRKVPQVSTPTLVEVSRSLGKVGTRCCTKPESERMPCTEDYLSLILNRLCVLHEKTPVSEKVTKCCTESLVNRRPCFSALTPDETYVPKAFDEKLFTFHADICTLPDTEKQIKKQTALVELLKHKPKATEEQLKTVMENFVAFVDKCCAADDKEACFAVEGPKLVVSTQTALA

Row | SMILES | composite z-score (Albumin (Bos taurus)) | composite Z-score [1] | composite z-score [2] | composite z-score [3] | composite z-score [4] | composite z-score [5] | composite z-score [6] | composite z-score (Sam68 (KHDRBS1)) | composite z-score [7] | composite z-score [8]
1 | CN1C(=O)C2C=CC(C(O)c3ccc(F)cc3)N(N(c3ccccc3)c3ccccc3)C2C1=O (stereo not given) | 0.698 | 2.43 (inactive) | 0.206 | 0.0264 | 0.506 | 2.82 | 0.0833 | -0.0714 | -0.69 | 0.324
2 | C=CC[C@]1(C(=O)NCc2ccccc2)N=C(c2ccc(OCCCO)cc2)O[C@H]1c1ccccc1CN=[N+]=[N-] | 0.183 | -0.451 (inactive) | 0.367 | -0.104 | 0.563 | 0.935 | 0.403 | 1.31 | -0.329 | 0.79
3 | CCN(CC)c1ccc(N2CC=CC34O[C@@H]5/C=C\CCC(C)OC(=O)C5[C@H]3C(=O)N(CCCCCO)[C@@H]4C2=O)cc1 (stereo not given in full) | -0.295 | -0.4 (inactive) | -0.222 | -0.19 | 0.905 | -1.05 | -0.472 | -2.57 | -1.16 | -2.12
4 | O=C(NC1CC1)[C@@H]1c2ccccc2C(=O)N(Cc2cc(F)cc(C(F)(F)F)c2)[C@H]1c1ccc(CO)cc1 | 0.416 | -0.0461 (inactive) | -0.182 | -0.112 | 0.237 | 0.668 | 0.747 | 0.521 | -0.791 | 0.0427
5 | O=C(CS)NCCCCCNC(=O)[C@@H]1C[C@@H]2C(=O)NCC(=O)N2[C@@H]1c1cccc(OCCO)c1 | 0.57 | 0.498 (inactive) | -0.162 | -0.125 | 0.179 | 1.61 | 0.783 | 0.459 | 0.656 | 0.324
6 | [N-]=[N+]=NCc1ccccc1[C@@H]1OC(c2ccc(OCCCO)cc2)=N[C@]1(CCS(=O)(=O)c1ccccc1)C(=O)N1CCCCC1 | 0.997 | -0.228 (inactive) | 0.739 | -0.124 | 0.754 | 2.85 | 0.475 | 1.29 | -0.59 | 1.17
7 | CC(CO)N1C(=O)[C@@H]2C3C(=O)OCCC/C=C\[C@H]3OC23C=CCN(CCN2CCOCC2)C(=O)[C@@H]13 (stereo not given in full) | -0.424 | 0.286 (inactive) | -0.21 | -0.147 | 0.366 | -0.463 | -0.277 | 0.191 | -0.0493 | 0.272
8 | CN(C)C(=O)[C@]1(Cc2ccccc2)N=C(c2ccc(OCCCO)cc2)O[C@@H]1c1ccccc1N=[N+]=[N-] | 0.784 | 0.431 (inactive) | 0.23 | -0.0145 | 0.782 | 2.12 | 0.764 | 1.32 | -0.199 | 1.1
9 | COCCOC(=O)N1C(=O)[C@@]2(c3cc(C#CC4=CCCCC4)ccc31)[C@H](c1ccc(OCCO)cc1)N1[C@H](c3ccccc3)[C@H](c3ccccc3)OC(=O)[C@H]1[C@@H]2C(=O)N1CCc2cc(OC)c(OC)cc2C1 | 0.134 | 0.111 (inactive) | 0.206 | -0.0677 | 0.342 | 1.01 | 0.868 | 1.31 | 0.839 | 0.922
10 | COc1ccc(NC(=O)O[C@H]2[C@H](OC(=O)c3cc4ccccc4[nH]3)[C@@H](OC(=O)c3cc4ccccc4[nH]3)[C@@H](OC)O[C@@H]2CO)cc1 | 0.144 | 0.561 (inactive) | -0.235 | -0.0404 | 0.541 | 1.24 | 0.614 | 0.156 | -0.113 | -0.586
11 | Cc1ccc(/C=C/C=O)cc1 | 0.931 | 0.421 (inactive) | -0.217 | -0.117 | -0.287 | 0.206 | 0.127 | -0.912 | 0.24 | -0.156
12 | COc1cc2c(cc1O)C=[N+](Cc1cc3c(cc1Br)OCO3)CC2 | -0.71 | -0.402 (inactive) | -0.185 | -0.126 | 0.844 | 0.0478 | 0.27 | -0.54 | -0.139 | -1.27
13 | COCCOC(=O)N1C(=O)[C@@]2(c3cc(C#CC4(O)CCCCCC4)ccc31)[C@H](C(=O)Nc1nc3ccccc3s1)[C@H]1C(=O)O[C@H](c3ccccc3)[C@H](c3ccccc3)N1[C@@H]2c1ccccc1OCCO | 0.306 | -0.129 (inactive) | -0.0647 | -0.162 | 0.598 | 1.73 | 0.233 | 1.3 | -0.0036 | 1.16
14 | CC(C)(C)OC(=O)CC[C@]1(C(=O)NCCN2CCOCC2)COC(c2ccc(OCCCO)cc2)=N1 | 0.735 | 0.347 (inactive) | 0.199 | -0.0995 | 0.719 | 2.48 | 0.737 | 1.28 | -0.634 | 0.919
15 | CO[C@H]1O[C@H](CO)[C@@H](OC(=O)Nc2ccc(Oc3ccccc3)cc2)[C@H](OC(=O)Nc2ccc3c(c2)OCO3)[C@@H]1OC(=O)Nc1ccc2c(c1)OCO2 | 0.277 | 1.29 (inactive) | 0.327 | 0.0248 | 0.333 | 2.02 | 0.869 | 1.3 | 0.335 | 1.18
16 | COc1ccc([Si](C)(C)[C@H]2[C@H](CCO)O[C@@]3(C(=O)N(Cc4ccccc4)c4ccc(N5CCCCC5=O)cc43)[C@@H]2C)cc1 | 0.78 | 0.388 (inactive) | -0.0918 | -0.133 | 0.342 | 0.376 | 0.237 | 0.965 | 0.207 | 0.905

Row | SMILES | composite z-score (Albumin (Bos taurus)) | composite Z-score [1] | composite z-score [2] | composite z-score [3] | composite z-score [4] | composite z-score [5] | composite z-score [6] | composite z-score (Sam68 (KHDRBS1)) | composite z-score [7] | composite z-score [8]
17 | O=C1NC(=O)C2C1C=CC(C(O)c1ccc(-c3ccccc3)s1)N2Nc1ccc(Cl)cc1Cl (stereo not given) | 0.924 | 1.1 (inactive) | 0.0979 | -0.0611 | 0.759 | 2.82 | 1.2 | 1.33 | -0.717 | 1.06
18 | CN(C)CCCCCCNC(=O)[C@@H]1C[C@@H]2C(=O)N3CCC[C@H]3C(=O)N2[C@@H]1c1ccc(O)cc1 | -0.645 | 2.74 (inactive) | 0.488 | 0.119 | 0.738 | 2.77 | 1.47 | 1.31 | 1.43 | 1.16
19 | C=CC1c2cc(O)c(OC)cc2CCN1Cc1cccc(OC(F)(F)F)c1 (stereo not given) | 0.971 | 0.625 (inactive) | -0.0596 | -0.16 | 0.893 | 3.33 | 0.754 | 0.909 | 0.44 | 0.462
20 | [N-]=[N+]=Nc1ccccc1[C@H]1OC(c2ccc(OCCCO)cc2)=N[C@@]1(CCS(=O)(=O)c1ccccc1)C(=O)NCc1ccccc1 | 0.307 | -0.0549 (inactive) | 0.318 | -0.037 | 0.684 | 2.3 | 0.403 | 1.32 | -0.164 | 0.94
21 | [N-]=[N+]=Nc1ccccc1C[C@]1(C(=O)NCc2ccccc2)N=C(c2ccc(OCCCO)cc2)O[C@H]1c1ccccc1N=[N+]=[N-] | 0.896 | 0.411 (inactive) | 0.555 | -0.0211 | 0.676 | 2.63 | 0.458 | 1.06 | -0.124 | 1.13
22 | CCOC(=O)C1=CCC(c2ccc(F)cc2)N(S(=O)(=O)c2ccc(C)cc2)C1 (stereo not given) | 0.569 | -0.297 (inactive) | 0.0351 | -0.113 | 0.397 | 0.75 | 0.552 | 0.376 | 0.563 | 0.221
23 | COc1ccc([C@H]2OC[C@@H]3CCC(=O)N32)cc1 | 0.626 | 1.42 (inactive) | 0.0948 | -0.161 | 0.286 | -0.215 | 0.552 | 0.382 | 0.504 | 0.3
24 | COc1ccc(CCNC(=O)[C@@]2(C)c3ccccc3C(=O)N(c3ccc(C)cn3)[C@H]2c2ccc(CO)cc2)cc1 | -0.252 | -0.133 (inactive) | -0.365 | -0.0956 | 0.793 | -0.335 | 0.165 | 0.243 | -1.02 | -0.699
25 | COCC(=C=CC[C@@H](O)c1ccc(OCCO)cc1)C[C@@H](O)c1ccccn1 | 0.762 | -0.628 (inactive) | -0.0947 | -0.157 | 0.532 | 0.528 | -0.517 | 0.472 | 0.141 | 0.403
26 | C=CC[C@]1(C(N)=O)COC(c2ccc(OCCCO)cc2)=N1 | 0.102 | 0.0767 (inactive) | 0.0831 | -0.104 | 0.903 | 0.148 | -0.136 | -0.133 | 0.0919 | 0.817
27 | CCOC(=O)C1=CC[C@@H](c2ccc(C(F)(F)F)cc2)N(S(=O)(=O)c2ccc(C)cc2)[C@H]1c1ccccc1 | 0.871 | 0.506 (inactive) | 0.158 | 0.21 | 0.603 | 2.27 | 0.782 | 1.31 | -0.863 | 1.13
28 | NCCCCCNC(=O)[C@H]1C[C@H]2C(=O)N3CCC[C@H]3C(=O)N2[C@H]1c1ccc(O)cc1 | 0.851 | 1.56 (inactive) | 0.489 | -0.0024 | 0.445 | 0.676 | 0.0612 | 1.33 | 0.464 | 1.17
29 | CCN(CC)c1ccc(N2CC=CC34O[C@@H]5C=CCOC(=O)[C@@H]5[C@H]3C(=O)N(CCCCCCO)[C@@H]4C2=O)cc1 (stereo not given in full) | 0.99 | 0.451 (inactive) | -0.126 | -0.174 | 0.909 | 0.922 | 0.751 | 0.0127 | -1.5 | -0.214
30 | COCCOC(=O)N1C(=O)[C@@]2(c3cc(C#Cc4ccc(OC)cc4)ccc31)[C@H](c1ccc(O)cc1)N1[C@H](c3ccccc3)[C@H](c3ccccc3)OC(=O)[C@H]1[C@@H]2C(=O)Nc1nc2ccccc2s1 | 0.576 | 0.303 (inactive) | -0.0299 | -0.124 | 0.537 | 1.54 | -0.0159 | 1.3 | 0.0727 | 1.16
31 | CCCCN1CC=CC23O[C@@H]4C=CCOC(=O)[C@@H]4[C@H]2C(=O)N(CCCCCCO)[C@@H]3C1=O (stereo not given in full) | -0.469 | 0.998 (inactive) | -0.182 | -0.187 | 0.95 | -0.275 | 0.456 | -0.821 | -1.83 | -1.24
